Measurements published in article PMC7862700, “An all-to-all approach to the identification of sequence-specific readers for epigenetic DNA modifications on cytosine”.

Key:
Experiment in all cases: DAPPL (digital affinity profiling via proximity ligation, sequencing); 10 mM Tris-HCl pH 7.5, 50 mM NaCl, 1 mM DTT, 4% glycerol, room temperature, 30 min; GST-TFs on glutathione beads, 16-mer random dsDNA library, 0.1% formaldehyde crosslink after washing; high values mean tight binding
Settings in all cases: protein: recombinant; tags: N-terminal GST; dsDNA, one strand shown
FLI1 = biological target: T1, FLI1 (Homo sapiens, UniProt Q01543 1-452)
T1 sequence: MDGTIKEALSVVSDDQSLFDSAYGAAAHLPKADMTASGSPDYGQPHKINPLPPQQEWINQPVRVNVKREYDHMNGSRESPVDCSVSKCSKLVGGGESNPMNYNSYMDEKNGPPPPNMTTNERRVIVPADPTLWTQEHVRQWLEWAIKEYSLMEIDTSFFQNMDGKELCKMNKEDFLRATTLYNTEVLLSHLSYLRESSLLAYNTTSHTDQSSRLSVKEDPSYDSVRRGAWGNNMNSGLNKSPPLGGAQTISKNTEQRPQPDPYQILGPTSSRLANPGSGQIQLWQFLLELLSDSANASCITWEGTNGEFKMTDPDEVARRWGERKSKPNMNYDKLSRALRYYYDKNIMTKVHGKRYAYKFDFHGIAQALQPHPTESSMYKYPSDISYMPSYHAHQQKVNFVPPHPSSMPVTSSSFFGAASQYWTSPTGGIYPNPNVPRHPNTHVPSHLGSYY
Method in brief: (§1)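 Human transcription factors carrying a GST fusion were produced in yeast, bound to glutathione beads, tagged with DNA barcodes and pooled together with a tag-only sample. Each pool was held with 200 nmole of a random double-stranded 16-mer DNA library in Tris/NaCl/DTT/glycerol buffer for 30 min at room temperature, then washed, crosslinked in 0.1% formaldehyde, proximity-ligated with BsaI/T4 ligase (1 h, 37 °C), PCR-amplified and sequenced on an Illumina NextSeq500. Binding signal is the read frequency of each hexamer for a given factor divided by its frequency in the tag-only sample.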

ELK1 = biological target: T2, ELK1 (Homo sapiens, UniProt P19419 1-428)
T2 sequence: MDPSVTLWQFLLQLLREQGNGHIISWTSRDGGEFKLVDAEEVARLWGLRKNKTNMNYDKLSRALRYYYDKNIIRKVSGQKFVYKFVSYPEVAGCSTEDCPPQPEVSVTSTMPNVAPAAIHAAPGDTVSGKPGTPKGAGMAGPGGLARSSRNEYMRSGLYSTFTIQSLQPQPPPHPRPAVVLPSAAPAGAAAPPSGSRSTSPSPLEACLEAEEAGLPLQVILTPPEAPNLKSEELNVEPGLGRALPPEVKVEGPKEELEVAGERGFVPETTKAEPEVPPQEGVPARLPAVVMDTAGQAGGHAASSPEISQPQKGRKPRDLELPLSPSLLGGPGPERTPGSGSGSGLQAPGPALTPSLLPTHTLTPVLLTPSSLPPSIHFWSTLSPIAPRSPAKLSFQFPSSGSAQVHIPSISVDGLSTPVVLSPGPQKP
Method in brief: as §1

GABPA = biological target: T3, GABPA (Homo sapiens, UniProt Q06546 1-454)
T3 sequence: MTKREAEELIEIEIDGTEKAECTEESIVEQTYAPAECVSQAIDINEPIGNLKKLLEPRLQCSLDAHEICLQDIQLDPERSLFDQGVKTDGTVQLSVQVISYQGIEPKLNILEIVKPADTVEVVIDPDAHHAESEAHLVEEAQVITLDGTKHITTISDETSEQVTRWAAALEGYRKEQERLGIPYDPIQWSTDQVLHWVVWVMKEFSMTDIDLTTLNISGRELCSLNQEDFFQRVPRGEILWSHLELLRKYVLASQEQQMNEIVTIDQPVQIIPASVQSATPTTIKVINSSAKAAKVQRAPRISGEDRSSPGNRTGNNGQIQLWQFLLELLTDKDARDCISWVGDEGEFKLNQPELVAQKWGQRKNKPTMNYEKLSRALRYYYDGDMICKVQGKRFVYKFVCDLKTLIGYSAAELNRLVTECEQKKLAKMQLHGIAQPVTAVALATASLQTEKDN
Method in brief: as §1

ERG = biological target: T4, ERG (Homo sapiens, UniProt P11308 1-479)
T4 sequence: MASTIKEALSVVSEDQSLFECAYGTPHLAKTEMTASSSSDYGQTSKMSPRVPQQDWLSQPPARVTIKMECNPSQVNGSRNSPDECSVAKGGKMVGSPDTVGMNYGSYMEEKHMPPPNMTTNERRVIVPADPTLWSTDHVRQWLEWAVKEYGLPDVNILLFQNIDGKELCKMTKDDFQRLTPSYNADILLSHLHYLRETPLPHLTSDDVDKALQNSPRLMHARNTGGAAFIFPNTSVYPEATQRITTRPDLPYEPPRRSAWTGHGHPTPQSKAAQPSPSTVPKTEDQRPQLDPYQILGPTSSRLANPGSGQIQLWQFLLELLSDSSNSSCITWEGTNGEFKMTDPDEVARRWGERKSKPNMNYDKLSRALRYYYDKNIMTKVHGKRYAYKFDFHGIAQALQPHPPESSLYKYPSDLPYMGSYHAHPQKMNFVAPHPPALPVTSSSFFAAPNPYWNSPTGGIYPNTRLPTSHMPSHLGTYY
Method in brief: as §1

ELF1 = ELF1 (Homo sapiens, UniProt P32519 1-619)
Sequence of ELF1 (P32519 whole entry): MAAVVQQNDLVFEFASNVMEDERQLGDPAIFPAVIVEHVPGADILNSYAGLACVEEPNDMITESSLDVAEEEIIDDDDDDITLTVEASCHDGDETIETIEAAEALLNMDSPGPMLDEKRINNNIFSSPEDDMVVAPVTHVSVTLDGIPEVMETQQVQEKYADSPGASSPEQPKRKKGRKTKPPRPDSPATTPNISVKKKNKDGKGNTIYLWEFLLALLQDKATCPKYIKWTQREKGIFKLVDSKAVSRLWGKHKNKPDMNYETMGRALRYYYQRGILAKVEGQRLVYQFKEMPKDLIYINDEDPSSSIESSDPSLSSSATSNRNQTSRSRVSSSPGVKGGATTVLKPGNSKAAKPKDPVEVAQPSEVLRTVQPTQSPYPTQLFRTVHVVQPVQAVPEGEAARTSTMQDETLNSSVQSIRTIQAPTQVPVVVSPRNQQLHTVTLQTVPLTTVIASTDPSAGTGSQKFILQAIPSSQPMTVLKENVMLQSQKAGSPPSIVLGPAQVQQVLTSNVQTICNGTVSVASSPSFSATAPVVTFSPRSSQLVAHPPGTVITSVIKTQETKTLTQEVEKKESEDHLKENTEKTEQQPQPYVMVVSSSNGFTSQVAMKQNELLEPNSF
Method in brief: as §1

EHF = biological target: T5, EHF (Homo sapiens, UniProt Q9NZC4 1-300)
T5 sequence: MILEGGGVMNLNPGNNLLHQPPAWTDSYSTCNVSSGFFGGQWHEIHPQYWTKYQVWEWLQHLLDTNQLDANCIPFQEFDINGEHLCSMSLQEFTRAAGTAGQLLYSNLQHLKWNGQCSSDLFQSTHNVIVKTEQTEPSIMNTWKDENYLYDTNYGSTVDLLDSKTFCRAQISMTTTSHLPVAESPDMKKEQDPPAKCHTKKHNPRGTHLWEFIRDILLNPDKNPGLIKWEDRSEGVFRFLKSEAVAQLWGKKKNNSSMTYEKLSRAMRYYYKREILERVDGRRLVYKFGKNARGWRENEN
Method in brief: as §1

SPI1 = SPI1 (Homo sapiens, UniProt P17947 1-270)
Method in brief: as §1

SPIB = SPIB (Homo sapiens, UniProt Q01892 1-262)
Sequence of SPIB (Q01892 whole entry): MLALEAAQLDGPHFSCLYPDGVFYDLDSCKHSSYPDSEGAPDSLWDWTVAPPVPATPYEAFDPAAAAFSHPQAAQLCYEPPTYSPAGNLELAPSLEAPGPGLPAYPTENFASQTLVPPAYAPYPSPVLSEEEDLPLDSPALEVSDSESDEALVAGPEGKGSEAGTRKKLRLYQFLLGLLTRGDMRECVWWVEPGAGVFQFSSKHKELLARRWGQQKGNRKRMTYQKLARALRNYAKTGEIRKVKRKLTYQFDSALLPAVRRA
Method in brief: as §1

ELK3 = biological target: T6, ELK3 (Homo sapiens, UniProt P41970 1-407)
T6 sequence: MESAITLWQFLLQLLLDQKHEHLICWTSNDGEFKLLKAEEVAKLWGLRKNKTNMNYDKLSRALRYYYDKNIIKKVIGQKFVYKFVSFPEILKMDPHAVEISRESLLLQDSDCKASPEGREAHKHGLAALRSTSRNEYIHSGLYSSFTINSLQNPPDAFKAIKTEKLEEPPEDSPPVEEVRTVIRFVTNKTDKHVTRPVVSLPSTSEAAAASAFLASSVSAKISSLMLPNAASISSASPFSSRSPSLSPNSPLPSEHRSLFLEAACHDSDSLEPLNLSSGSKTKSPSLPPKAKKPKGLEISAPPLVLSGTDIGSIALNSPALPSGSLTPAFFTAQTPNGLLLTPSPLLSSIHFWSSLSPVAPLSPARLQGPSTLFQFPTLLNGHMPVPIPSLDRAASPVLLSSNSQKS
Method in brief: as §1

| Sequence | binding signal (FLI1) | binding signal (ELK1) | binding signal (GABPA) | binding signal (ERG) | binding signal (ELF1) | binding signal (EHF) | binding signal (SPI1) | binding signal (SPIB) | binding signal (ELK3) |
| --- | --- | --- | --- | --- | --- | --- | --- | --- | --- |
| AAAAAA | 1.29 fold enrichment (6-mer frequency, TF over GST control) | 1.28 fold enrichment (6-mer frequency, TF over GST control) | 1.3 fold enrichment (6-mer frequency, TF over GST control) | 1.2 fold enrichment (6-mer frequency, TF over GST control) | 1.32 fold enrichment (6-mer frequency, TF over GST control) | 1.45 fold enrichment (6-mer frequency, TF over GST control) | 1.52 fold enrichment (6-mer frequency, TF over GST control) | 1.4 fold enrichment (6-mer frequency, TF over GST control) | 1.41 fold enrichment (6-mer frequency, TF over GST control) |
| TCTGGT | 1.25 fold enrichment (6-mer frequency, TF over GST control) | 1.29 fold enrichment (6-mer frequency, TF over GST control) | 1.32 fold enrichment (6-mer frequency, TF over GST control) | 1.33 fold enrichment (6-mer frequency, TF over GST control) | 1.22 fold enrichment (6-mer frequency, TF over GST control) | 1.21 fold enrichment (6-mer frequency, TF over GST control) | 1.31 fold enrichment (6-mer frequency, TF over GST control) | 1.21 fold enrichment (6-mer frequency, TF over GST control) | 1.31 fold enrichment (6-mer frequency, TF over GST control) |
| ATTGGG | 1.23 fold enrichment (6-mer frequency, TF over GST control) | 1.24 fold enrichment (6-mer frequency, TF over GST control) | 1.33 fold enrichment (6-mer frequency, TF over GST control) | 1.13 fold enrichment (6-mer frequency, TF over GST control) | 1.21 fold enrichment (6-mer frequency, TF over GST control) | 1.24 fold enrichment (6-mer frequency, TF over GST control) | 1.25 fold enrichment (6-mer frequency, TF over GST control) | 1.26 fold enrichment (6-mer frequency, TF over GST control) | 1.17 fold enrichment (6-mer frequency, TF over GST control) |
| ACAGGA | 1.15 fold enrichment (6-mer frequency, TF over GST control) | 1.08 fold enrichment (6-mer frequency, TF over GST control) | 1.13 fold enrichment (6-mer frequency, TF over GST control) | 1.22 fold enrichment (6-mer frequency, TF over GST control) | 1.04 fold enrichment (6-mer frequency, TF over GST control) | 1.12 fold enrichment (6-mer frequency, TF over GST control) | 1.34 fold enrichment (6-mer frequency, TF over GST control) | 1.22 fold enrichment (6-mer frequency, TF over GST control) | 1.04 fold enrichment (6-mer frequency, TF over GST control) |
| TTCGAT | 1.32 fold enrichment (6-mer frequency, TF over GST control) | 1.23 fold enrichment (6-mer frequency, TF over GST control) | 1.22 fold enrichment (6-mer frequency, TF over GST control) | 1.43 fold enrichment (6-mer frequency, TF over GST control) | 1.41 fold enrichment (6-mer frequency, TF over GST control) | 1.38 fold enrichment (6-mer frequency, TF over GST control) | 1.29 fold enrichment (6-mer frequency, TF over GST control) | 1.24 fold enrichment (6-mer frequency, TF over GST control) | 1.32 fold enrichment (6-mer frequency, TF over GST control) |
| GCGCTC | 1.26 fold enrichment (6-mer frequency, TF over GST control) | 1.2 fold enrichment (6-mer frequency, TF over GST control) | 1.16 fold enrichment (6-mer frequency, TF over GST control) | 1.15 fold enrichment (6-mer frequency, TF over GST control) | 1.12 fold enrichment (6-mer frequency, TF over GST control) | 1.09 fold enrichment (6-mer frequency, TF over GST control) | 1.13 fold enrichment (6-mer frequency, TF over GST control) | 1.18 fold enrichment (6-mer frequency, TF over GST control) | 1.15 fold enrichment (6-mer frequency, TF over GST control) |
| TATTGC | 1.39 fold enrichment (6-mer frequency, TF over GST control) | 1.33 fold enrichment (6-mer frequency, TF over GST control) | 1.44 fold enrichment (6-mer frequency, TF over GST control) | 1.31 fold enrichment (6-mer frequency, TF over GST control) | 1.41 fold enrichment (6-mer frequency, TF over GST control) | 1.3 fold enrichment (6-mer frequency, TF over GST control) | 1.32 fold enrichment (6-mer frequency, TF over GST control) | 1.37 fold enrichment (6-mer frequency, TF over GST control) | 1.3 fold enrichment (6-mer frequency, TF over GST control) |
